Screens (PubChem)
The list is not random: actives were taken first. Their share in the collection is about 4.7%.
Pemphigus Ab inh: blocks pemphigus antibody binding to human desmoglein-3. DSG3-coupled beads, scFv-anti-DSG3-GFP binding, flow cytometry; hits give low values. binding (percent of control), % at 10 µM. hit rate 0.48% among 310,000;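 active means binding more than 3 SD below its plate's average and above zero; inconclusive means below that plate limit but binding exactly zero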;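 further: hits lower antibody fragment binding to DSG3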
rCAG binder: molecules binding r(CAG) RNA repeats; inhibition, % at 3 µM; hit rate 1.3% among 370,000; r(CAG) RNA repeat, TO-PRO-1 dye displacement fluorescence;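 active means inhibition above the plate cutoff, the mean of all test compounds on that plate plus 3 SD, cut at about 35% in these data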;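 further: higher means more dye released from RNA so lower well fluorescence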
MPTP block: permeability transition pore inhibition; isolated mouse mitochondria, Ca2+ swelling absorbance, 30 min; inhibition, % at 10 µM; hit rate 1.4% among 360,000;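 active means inhibition of 50% or more, scaled per plate between neutral and stimulator controls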
ADAM17 inh: inhibitors of human ADAM17 | P78536 | recombinant ADAM17, EDANS/DABCYL FRET peptide cleavage | inhibition, % at 6.95 µM | hit rate 0.83% among 370,000;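 active means inhibition above the mean of compounds lying between control limits plus 3 SD, set per campaign, cut at about 8.5% in these data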
proKLK7 act: proKLK7 (human) activation, primary screen; P49862; hit rate 0.9% among 370,000; activation, % at 7 µM; purified proKLK7, EDANS-DABCYL substrate fluorescence; 100% is mature enzyme control, 0% vehicle; AID 652039;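 active means activation above the mean of all tested compounds plus 3 SD, computed per campaign excluding outliers beyond control limits, cut at about 13% in these data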
ADAM10 inh: inhibits human ADAM10 | AID 720582 | inhibition, % at 7 µM | recombinant ADAM10, EDANS/DABCYL FRET peptide cleavage, 3 h | hit rate 0.62% among 370,000;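 active means inhibition above a per-campaign cutoff equal to the mean of compounds falling between control-based bounds plus 3 SD, cut at about 20% in these data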
Target sequence (O14672 214-748 limits assumed): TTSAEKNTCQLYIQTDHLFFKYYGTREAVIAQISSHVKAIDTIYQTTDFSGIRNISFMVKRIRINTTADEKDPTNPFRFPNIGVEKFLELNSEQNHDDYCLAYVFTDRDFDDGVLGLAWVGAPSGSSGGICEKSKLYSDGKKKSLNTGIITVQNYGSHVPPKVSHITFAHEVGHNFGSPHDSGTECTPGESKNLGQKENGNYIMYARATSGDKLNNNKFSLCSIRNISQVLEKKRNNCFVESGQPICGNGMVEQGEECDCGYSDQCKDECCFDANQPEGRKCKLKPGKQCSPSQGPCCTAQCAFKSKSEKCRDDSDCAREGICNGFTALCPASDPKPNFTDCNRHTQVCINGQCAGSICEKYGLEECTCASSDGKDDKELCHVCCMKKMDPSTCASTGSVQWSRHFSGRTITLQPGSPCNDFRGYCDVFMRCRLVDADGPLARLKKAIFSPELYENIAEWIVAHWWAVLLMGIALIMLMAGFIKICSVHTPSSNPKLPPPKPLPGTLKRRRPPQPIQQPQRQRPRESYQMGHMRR
rCAG bind conf: r(CAG) RNA repeat binding, confirmation; hit rate 70% among 4,300; TO-PRO-1 dye displacement fluorescence; shares compounds with rCAG binder; inhibition, % at 3 µM; AID 652065;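 active means inhibition above a per-plate cutoff, the mean inhibition of sample wells plus 3 SD, cut at about 35% in these data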;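 further: loss of TO-PRO-1 fluorescence as compound displaces dye from 1x1 AA loop RNA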
dCAG dye counter: counter-screen for rCAG RNA binders: DNA CAG dye complex inhibitors; shares compounds with rCAG binder; d(CAG) DNA oligo TO-PRO-1 dye displacement, fluorescence; inhibition, % at 3 µM; hit rate 94% among 4,300; AID 652068;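 active means inhibition above its plate's cutoff, the mean test-well inhibition plus 3 SD, cut at about 4.8% in these data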;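 further: hits displace the dye from DNA and so lower well fluorescence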
Large screens that a line does not name were inactive (follow-up assays come after a bar, where shown).

COc1cc(/C=C2/C(=O)NN(c3cccc(F)c3)C2=O)ccc1OC(=O)c1ccco1	rCAG binder 46 | rCAG bind conf 82 | dCAG dye counter 44
O=C(CC1C[C@H](C(=O)N2CCOCC2)[C@@]2(CCC3CCCC3)c3[nH]c4ccccc4c3CCN2C1=O)NCCCn1ccnc1 (some centres undefined)	rCAG binder 35 | rCAG bind conf inactive | dCAG dye counter inactive
O=C1NC(=O)/C(=C/c2ccccc2OCc2ccccc2)S1	rCAG binder 67 | rCAG bind conf 60 | dCAG dye counter 16
COc1ccc(Cl)cc1NC(=S)NNC(=O)c1cccs1	rCAG binder 36 | rCAG bind conf inactive | dCAG dye counter 9.6
COc1cc2c(cc1OC)C(c1ccc(Cl)cc1)=NCC2	none
COCCCNC(=O)c1oc(=O)c2ccccc2c1-c1ccc(C)cc1	none (no result: Pemphigus Ab inh, MPTP block)
CCOc1cc(/C=C2\SC(=S)N(NS(=O)(=O)c3ccccc3)C2=O)ccc1O	rCAG binder 47 | rCAG bind conf inactive | dCAG dye counter 8.6
Cc1ccc(-c2cc(-c3nnc4sc(Cc5cccs5)nn34)[nH]n2)cc1	none (no result: Pemphigus Ab inh, MPTP block)
COCc1ccc(CN2CCC(n3nccc3NC(=O)c3ccc4c(c3)OCO4)CC2)o1	none
O=C(N/N=C/c1ccc([N+](=O)[O-])o1)c1cc(-c2cccc(Br)c2)nc2ccccc12	rCAG binder 43 (no result: Pemphigus Ab inh) | rCAG bind conf 47 | dCAG dye counter 29
COC(=O)[C@]12CCCCC=C1N(Cc1cccc3ccccc13)C(=O)[C@H](CC(=O)NCc1cccs1)C2	none (no result: Pemphigus Ab inh)
S=c1[nH]nc(-c2ccncc2)n1/N=C/C(Cl)=C\c1ccccc1	rCAG binder 39 | rCAG bind conf inactive | dCAG dye counter 9.5
CCCc1ccc(-c2cc(C(=O)N/N=C/c3ccc([N+](=O)[O-])o3)c3ccccc3n2)cc1	rCAG binder 45 | rCAG bind conf 36 | dCAG dye counter 19
CCN(CC)S(=O)(=O)c1cc(C(=O)Nc2ccccc2C(=O)O)ccc1OC	rCAG binder 37 | rCAG bind conf inactive | dCAG dye counter 6.6
Cc1ccc2oc(-c3cccc(NC(=S)NC(=O)/C=C/c4ccco4)c3)nc2c1	rCAG binder 37 | rCAG bind conf inactive | dCAG dye counter 9.8
O=C(NC1CCCCN(Cc2cccc(C(F)(F)F)c2)C1=O)c1ccc(Cl)cc1 (centres undefined)	none (no result: Pemphigus Ab inh, MPTP block)
Cc1cnc(C(=O)OCC(=O)Nc2oc(-c3ccccc3)c(-c3ccccc3)c2C#N)cn1	rCAG binder 46 (no result: Pemphigus Ab inh) | rCAG bind conf 51 | dCAG dye counter 14
N#Cc1c(Cl)c(Cl)c2nnc(-c3ccc(Br)cc3)n2c1Cl	rCAG binder 44 (no result: Pemphigus Ab inh, MPTP block) | rCAG bind conf 40 | dCAG dye counter 11
O=C(O)CN1C(=O)/C(=C\c2cccc(OCc3ccccc3F)c2)SC1=S	rCAG binder 83.8 | rCAG bind conf 75.4 | dCAG dye counter 36.7
Cc1cc(C(=O)N/N=C/c2ccc([N+](=O)[O-])o2)c(C)o1	none
O=C(COc1ccccc1/C=C1\SC(=O)NC1=O)Nc1ccccc1	rCAG binder 35 | rCAG bind conf 48 | dCAG dye counter 15
COC(=O)C1=C(C)N(C)C(=NCc2ccc(OC)cc2)NC1c1ccc(C(F)(F)F)cc1 (centres undefined)	none (no result: Pemphigus Ab inh, MPTP block)
O=C(O)CCn1cc(/C=C/C(=O)c2ccc(Cl)cc2)c(-c2ccc(Br)cc2)n1	rCAG binder 59 | rCAG bind conf 84 | dCAG dye counter 49
CC(C)Cc1nnc(NC(=O)c2ccc3c(c2)OCCO3)s1	none (no result: Pemphigus Ab inh)
O=C(O)CN1C(=O)/C(=C\c2cccc(OCc3ccc(F)cc3)c2)SC1=S	rCAG binder 80.8 | rCAG bind conf 79.6 | dCAG dye counter 44.4
Cc1cccnc1C1=NOC(Cc2ccccc2)C(=O)N1CCOc1ccc(F)cc1 (centres undefined)	none (no result: Pemphigus Ab inh)
O=C1NN(c2ccccc2)C(=O)/C1=C\c1cccc(OC(=O)c2cccs2)c1	rCAG binder 37 | rCAG bind conf 68 | dCAG dye counter 28
COc1ccccc1C(=O)Nc1ccc(C(=O)Nc2ccccc2C(=O)O)cc1	rCAG binder 42 | rCAG bind conf 60 | dCAG dye counter 20
O=C1c2ccccc2C(=O)N1CC(O)COc1cccc2ccccc12 (centres undefined)	none (no result: Pemphigus Ab inh)
COc1ccccc1NC(=O)Nc1sccc1-c1nc2ccccc2s1	none
COC(=O)[C@]12C[C@H](CC(=O)NCC34CC5CC(CC(C5)C3)C4)C(=O)N(CCC3=CCCCC3)C1=C[C@H](COCc1ccccc1)O[C@@H]2C	none (no result: Pemphigus Ab inh, MPTP block)
Cc1cccc(Nc2nnc(SCC(O)=C(C#N)c3nc4ccccc4[nH]3)s2)c1	rCAG binder 42 | rCAG bind conf 48 | dCAG dye counter 24
CC(C)(C)C(=O)Cn1c(=N)n(Cc2ccccc2)c2ccccc21	none
Cc1cc(N2C(=O)C(O)=C(C(=O)c3cc4ccccc4o3)C2c2ccc(Cl)cc2)no1 (centres undefined)	rCAG binder 56 | rCAG bind conf 75 | dCAG dye counter 38
CSc1nsc2nc(=O)c(/C=C3\C(C)=Nc4ccccc43)c(N)n12	rCAG binder 42 | rCAG bind conf inactive | dCAG dye counter 4.7
CCOc1ccc(-n2c(SCc3nc4ccccc4[nH]3)nnc2-c2cccc(Cl)c2)cc1	none (no result: Pemphigus Ab inh, MPTP block)
CCCCCCCCN1C(=O)[C@@H](CC(=O)NCC23CC4CC(CC(C4)C2)C3)C[C@@]2(C(=O)OC)C1=C[C@H](C1CCCC1)O[C@@H]2C	none (no result: Pemphigus Ab inh, MPTP block)
Oc1ccc(C23CC4CC(CC(C4)C2)C3)cc1O	Pemphigus Ab inh inconclusive
CN(C)S(=O)(=O)c1ccc(C(=O)Nc2cc3c(cc2C(=O)O)OCCCO3)cc1	rCAG binder 59.4 | rCAG bind conf inactive | dCAG dye counter 5.1
O=C(N/N=C/c1cccc([N+](=O)[O-])c1)C1COc2ccccc2O1 (centres undefined)	none
C[C@@H]1ON(C)[C@H]2C[C@H]3c4[nH]c5ccc(-c6ccc7c(c6)OCO7)cc5c4CCN3C(=O)[C@@H]12	none
COc1ccc(-c2cc3ccc(OCC(N)=O)cc3oc2=O)cc1OC	none
COC(=O)c1ccc(N2NC(=O)/C(=C/c3cc(OC)c(OC)c(OC)c3)C2=O)cc1	rCAG binder 65 | rCAG bind conf 61 | dCAG dye counter 20
COc1ccc(COc2cc(-c3cccc(OC)c3)nc3ccc(NC(=O)c4ccc(C)cc4)cc23)cc1	none
CC1CCCCC1NC(=O)C(=O)NCC1CCCO1 (centres undefined)	rCAG binder 56 | rCAG bind conf inactive | dCAG dye counter inactive
CCCCC(=O)Nc1ncc([N+](=O)[O-])s1	none
O=C(NCc1cccs1)c1cc(-c2ccccc2)nc2ccccc12	none
